Screens as filed in PubChem BioAssay.
CSC inhib: cancer stem cell inhibition | cancer stem cell-like cells viability, luminescence | inhibition, % at 7.5 µM | 300,000 compounds, 1.1% hits | AID 2717; in the data active means inhibition above about 75%; inconclusive means no clear call, values can overlap the other calls; tested in HMLE shEcad cells
aSyn UTR inh: 5' untranslated region of α-synuclein, MLPCN primary screen; alpha-synuclein 5'UTR reporter, inhibitor activity; inhibition, % (tested at 7.5 µM); 300,000 compounds, 0.82% hits; AID 1813; in the data active means inhibition above about 60%; inconclusive means no clear call, values can overlap the other calls;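 further: H4 neuroglioblastoma cells stably carrying SNCA 5'UTR luciferase fusion; 0% = DMSO wells and 100% = positive control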
Mdm2-MdmX inh: inhibitors of human Mdm2/MdmX interaction; O15151+Q00987; SaOS-2 split-luciferase Mdm2/MdmX complementation, luminescence; inhibition, % at 8 µM; 330,000 compounds, 3% hits;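 active means inhibition of at least 50% at 8 µM in the primary screen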
Target sequence (O15151 whole entry, looked up): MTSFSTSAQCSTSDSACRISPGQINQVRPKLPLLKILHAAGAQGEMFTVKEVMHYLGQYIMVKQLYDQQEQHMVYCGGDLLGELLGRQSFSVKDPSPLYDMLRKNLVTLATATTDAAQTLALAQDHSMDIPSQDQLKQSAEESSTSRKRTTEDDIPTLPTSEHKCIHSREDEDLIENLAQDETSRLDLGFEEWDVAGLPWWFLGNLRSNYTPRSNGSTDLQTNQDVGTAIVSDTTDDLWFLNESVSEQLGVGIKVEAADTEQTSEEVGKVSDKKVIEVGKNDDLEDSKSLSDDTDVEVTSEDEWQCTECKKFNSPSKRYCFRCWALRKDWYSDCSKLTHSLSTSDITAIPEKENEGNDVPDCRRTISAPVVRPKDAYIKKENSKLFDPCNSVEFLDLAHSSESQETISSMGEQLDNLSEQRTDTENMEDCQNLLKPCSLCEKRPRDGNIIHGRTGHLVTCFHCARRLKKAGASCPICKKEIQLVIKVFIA
Target sequence (Q00987 whole entry, looked up): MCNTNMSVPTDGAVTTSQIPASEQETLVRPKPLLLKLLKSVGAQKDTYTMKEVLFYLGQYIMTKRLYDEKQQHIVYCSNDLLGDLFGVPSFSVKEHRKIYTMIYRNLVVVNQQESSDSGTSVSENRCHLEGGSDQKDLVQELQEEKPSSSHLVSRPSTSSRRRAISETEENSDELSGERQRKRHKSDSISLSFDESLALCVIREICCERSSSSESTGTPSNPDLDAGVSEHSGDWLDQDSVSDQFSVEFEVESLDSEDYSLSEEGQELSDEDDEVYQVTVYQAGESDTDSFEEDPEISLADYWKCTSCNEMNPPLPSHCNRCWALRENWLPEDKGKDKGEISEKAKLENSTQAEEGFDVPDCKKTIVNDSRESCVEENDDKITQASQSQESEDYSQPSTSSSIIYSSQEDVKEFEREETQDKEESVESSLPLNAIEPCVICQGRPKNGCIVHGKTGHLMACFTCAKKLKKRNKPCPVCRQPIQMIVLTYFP
Gli-Sufu block: blocks Gli-Sufu signaling in a luciferase reporter. 340,000 compounds, 0.74% hits. inhibition, % at 5 µM. Sufu-KO-LIGHT fibroblasts, Gli luciferase reporter luminescence;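 active means inhibition above about 55%, limit read from the data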;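 further: 0% = DMSO-treated cells and 100% = wells with medium but no cells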
697 NFkB inh: inhibitors of the PMA/ionomycin-induced NF-kB reporter in 697 B cells | 330,000 compounds, 0.33% hits | 697 B-cell NF-kB luciferase reporter, 16 h | inhibition, % at 4 µM; in the data active means inhibition above about 35%
Jurkat NFkB inh: inhibitors of the PMA/ionomycin-induced NF-kB reporter in Jurkat cells. AID 435003. inhibition, % at 4 µM. 330,000 compounds, 0.53% hits. PMA/ionomycin-induced NF-kB luciferase reporter, luminescence; in the data active means inhibition above about 50%
Mdm2-MdmX conf: human Mdm2/MdmX binding inhibition, confirmed; AID 489028; inhibition, % at 8 µM; luminescent assay; 10,000 compounds, 55% hits; shares compounds with Mdm2-MdmX inh; in the data active means inhibition above about 40%
Full FLuc ctr: inhibits full-length luciferase, flagging false Mdm2/MdmX hits; 6,200 compounds, 77% hits; inhibition, % at 8 µM; shares compounds with Mdm2-MdmX inh; SaOS-2 full-length luciferase counterscreen, luminescence;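 active means mean inhibition at 8 µM reaching about 37%, which flags the compound as non-specific, limit read from the data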;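 further: p53-null SaOS-2 cells with luciferase driven by a doxycycline-inducible promoter; compound on cells about two nights before reading with doxycycline added after day one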
* = called active by the depositor; ? = inconclusive; . = no result shown. Sampled rows, rich in hits. Any-hit rate of the full collection: about 4.5%.

SMILES | CSC inhib | aSyn UTR inh | Mdm2-MdmX inh | Gli-Sufu block | 697 NFkB inh | Jurkat NFkB inh | Mdm2-MdmX conf | Full FLuc ctr
Cc1ccccc1CN1CCN(CCCc2ccccc2)C(CCO)C1 (centres undefined) | 24 | 4 | 16 | 30 | -8 | 24 | . | .
COc1ccc(/C=C2\CCC/C(=C\C=N\N(C)C)C2=O)cc1 | 86* | -427 | 95* | 18 | -12 | -4 | 51* | 29
CCCCOc1ccc(S(=O)(=O)N2CCCCC2)cc1 | 10 | -18 | 4 | -6 | -32 | -10 | . | .
COc1ccc(NS(=O)(=O)c2cc([N+](=O)[O-])ccc2N/N=C\c2c(C)[nH]c3ccccc23)cc1 | -1 | 31 | 77* | 3 | -25 | 3 | 6 | .
COC(=O)CSc1nc2ccc(NC(=O)CSc3nnnn3Cc3ccccc3)cc2s1 | 2 | -16 | 94* | 1 | 11 | 8 | 32 | .
O=C(CSc1n[nH]c(-c2ccccn2)n1)Nc1cccc(Cl)c1 | 1 | 86* | 60* | -3 | 9 | -1 | 53* | 40*
COc1cccc(C2CC(c3cccc(NS(C)(=O)=O)c3)=NN2C(=O)c2ccccc2)c1OC (centres undefined) | -7 | 14 | 18 | 7 | 10 | 6 | . | .
O=C(Nc1ccc(N2CCN(c3ncccc3C(F)(F)F)CC2)nc1)c1cccs1 | 30 | -6 | 65* | 16 | -35 | -6 | 35 | .
COc1ccc(C)cc1S(=O)(=O)NCC(c1ccc2c(c1)OCO2)N1CCN(C)CC1 (centres undefined) | -10 | 10 | -2 | 2 | -16 | -21 | . | .
Cc1ccccc1-n1sc2cc(F)ccc2c1=O | 57 | . | 7 | 1 | -1 | -10 | . | .
COc1cccc(-c2ccc(=O)n(CC(=O)Nc3ccc(S(=O)(=O)NCC(C)C)cc3)n2)c1 | -10 | -4 | -2 | . | 4 | 0 | . | .
CC(C)CC(NC(N)=O)C(=O)Nc1ccc(Oc2ccccc2)cc1 (centres undefined) | 3 | 13 | 15 | -13 | 5 | -8 | . | .
COc1ccc(NC(=O)CC2Nc3cc(C)c(C)cc3NC2=O)c([N+](=O)[O-])c1 (centres undefined) | 53 | 2 | 88* | -12 | 5 | -5 | 7 | .
Clc1ccccc1C1=Nn2c(nnc2-c2ccncc2)SC1 | -1 | 13 | . | -8 | . | . | . | .
COc1ccc2sc(-c3ccc(N(C)C)cc3)c(C#Cc3cncn3C)c2c1 | 104* | . | 74* | 2 | -25 | 11 | 28 | .
CC1(c2ccccc2)NC(=O)N(CC(=O)Nc2cccc(C#N)c2)C1=O (centres undefined) | -3 | -11 | 19 | -5 | 18 | 8 | . | .
CC(C)c1nnc(NC(=O)c2nc(S(=O)(=O)Cc3ccc(F)cc3)ncc2Cl)s1 | 106* | -43 | 100* | 31 | -152 | -5 | 57* | 52*
O=C(Nc1nnc(SCc2ccc(F)cc2)s1)c1ccccn1 | . | 63* | 82* | 50 | -45 | 7 | 69* | 41*
COc1ccc(C(=O)/C=C2/C(=O)Nc3ccccc32)cc1OC | 25 | -9 | 39 | 3 | 22 | 9 | . | .
COc1cc2c(cc1OC)C(Cc1ccc(O)c(Oc3ccc(C[C@H]4c5cc(OC)c(OC)cc5CCN4C)cc3)c1)N(C)CC2 (some centres undefined) | 17 | . | 72* | . | -14 | -7 | 29 | .
O=C(NNc1nc(-c2ccccc2)cs1)c1ccc(F)cc1 | 23 | 76* | 54* | 7 | -5 | -7 | 26 | .
COC(=O)c1nn(-c2ccc(OC)cc2)c(=O)cc1O | 14 | 21 | -5 | -2 | 7 | -21 | . | .
CCOC(=O)C1=C(COC(=O)c2ccccc2[N+](=O)[O-])NC(=O)NC1C (centres undefined) | -6 | 3 | 20 | -7 | 22 | -6 | . | .
CC(C)=CCc1c(O)cc(O)c2c(=O)c(O[C@@H]3O[C@@H](C)[C@H](O)[C@@H](O)[C@H]3O)c(-c3ccc(O)cc3)oc12 | 6 | -2 | 16 | 5 | 33 | 9 | . | .
Cc1cc([N+](=O)[O-])ccc1-c1ccc(/C=N/NC(=O)c2ccc(Br)o2)o1 | 88* | -12 | 95* | 9 | 22 | -5 | 16 | .
SMILES | CSC inhib | aSyn UTR inh | Mdm2-MdmX inh | Gli-Sufu block | 697 NFkB inh | Jurkat NFkB inh | Mdm2-MdmX conf | Full FLuc ctr
O=[N+]([O-])c1cc2c(cc1/C=N/Nc1nc(Nc3ccccc3)nc(N3CCCCC3)n1)OCO2 | 4 | -63 | 64* | -18 | -62 | -41 | 42* | 37*
CC(=O)c1cc2c(cc1NC(=O)CN1Cc3ccccc3C1=O)OCO2 | -15 | 12 | -15 | -17 | -41 | -4 | . | .
COc1ccc(C(=O)c2sc(NC(C)C)nc2N)cc1OC | 2 | . | 35 | 17 | -13 | 0 | . | .
O=C(COC(=O)c1ccc(S(=O)(=O)N2CCCC2)cc1)NCc1cccs1 | 0 | 19 | 7 | -7 | -15 | -8 | . | .
Cc1ccc(-n2nnnc2SCC(=O)Nc2nc(-c3ccc(F)cc3)cs2)cc1C | 12 | -14 | 65* | 2 | 14 | 16 | 39 | 47*
O=C(CN1CCCCC1)Nc1cccc(Cl)c1 | -9 | -6 | -9 | -2 | 10 | -3 | . | .
Cc1nc2scc(-c3ccccc3)c2c(=O)n1N=C1C=CC(=O)C=C1 | . | -19 | 70* | 20 | -9 | 14 | 42* | 13
Cc1cccc(Nc2nc(N)nc(CCl)n2)c1 | 10 | -53 | 68* | 5 | 5 | 11 | 64* | 61*
COCc1cc(=O)[nH]c(Nc2nc(C)c3cc(OC)ccc3n2)n1 | 1 | -4 | 9 | . | 29 | -1 | . | .
O=C(Nc1ccc(Cl)c(S(=O)(=O)N2CCCC2)c1)c1cc(=O)[nH]c2ccccc12 | 2 | . | 52* | 1 | 13 | 9 | 10 | .
CCOC(=O)c1c(C)n(C)c2ccc(O)c(CN3CCN(C)CC3)c12 | -15 | 16 | 16 | 6 | -2 | 14 | . | .
O=C(CCN1c2ccccc2Sc2ccccc21)OCC(=O)N1CCN(C(=O)c2ccco2)CC1 | 6 | 6 | 1 | -2 | -5 | -9 | . | .
Fc1ccccc1COc1cccc(/C=N/n2cnnc2)c1 | 5 | -3 | 1 | -8 | -24 | -7 | . | .
Cc1ccn(CCC(=O)Nc2ccc(-c3ccno3)cc2)n1 | -6 | -29 | 15 | 2 | 4 | 12 | . | .
Cc1ccc(C)c(OCCCN2CCNCC2)c1 | -8 | -2 | 14 | 32 | 4 | -4 | . | .
O=C(CCCc1nc2ccccc2s1)NC(c1ccccc1)c1ccccc1 | -29 | 9 | 12 | 46 | 3 | 0 | . | .
COc1cccc(N(C(=O)CNC(=O)c2ccco2)C(C(=O)NC2CCCC2)c2ccco2)c1 (centres undefined) | 9 | 2 | 5 | 0 | 6 | 6 | . | .
Cc1ccc(-c2nn(-c3ccccc3)cc2/C=C2\SC(=S)N(CC(=O)O)C2=O)cc1 | 55 | 19 | 11 | 11 | -2 | -2 | . | .
COc1ccc(/C=N/Nc2cn[nH]c(=O)c2Cl)cc1 | 21 | -37 | 35 | -9 | -3 | -32 | . | .
